Records with an inconclusive call do not appear. Entries that show only a call come without a potency. Calls of active or inactive are those of the source. Calls follow the shape of the dose curve; as a rule, active = well fitted cell-killing curve with a large enough effect in the repeat runs; inconclusive = weak or mixed curves, or effect the other way; inactive = flat fitted curve, though single readings scatter.
experiment: Human pregnane X receptor (PXR) small molecule agonists, qHTS cell viability counter screen (AID 1346977); conditions: PXR-Luc HepG2 viability, CellTiter-Fluor, 24 h; series mostly up to 92.4 µM; also: nearly all actives have a fitted effect of over 50% in size
Text: U.S. Tox21 Program National Center for Advancing Translational Sciences [NCATS] NIH Chemical Genomics Center [NCGC] U.S. Environmental Protection Agency [EPA] National Institutes of Environmental Health Sciences [NIEHS] National Toxicology Program [NTP] U.S. Food and Drug Administration [FDA] Tox21 Assay Overview: The human pregnane X receptor (hPXR) regulates the expression of several drug metabolizing enzymes and induction of these proteins is a major mechanism for developing drug resistance in cancer. One such key enzyme catalyzing the drug metabolism is cytochrome P450 3A4 (CYP3A4). Changes in CYP3A4 expression affect drug metabolism, thereby reducing the therapeutic efficacy and altering toxicological response to a drug and which finally causes adverse drug interaction. To screen Tox21 libraries for compounds that activate hPXR-mediated CYP3A4 gene expression, PXR-Luc HepG2 cells were used. Also cytotoxicity of the compounds was tested in parallel by measuring the cell viability using CellTiter-Fluor assay system in the same wells.
Tox21 Assay Protocol Summary: PXR-Luc HepG2 cells were dispensed at 2,000 per well in 5uL of assay medium containing 5% charcoal-stripped FBS into white solid bottom 1536-well plates (Corning Life Sciences, Corning, NY) using a Multidrop Combi (Thermo Scientific, Waltham, MA) dispenser. The assay plates were incubated at 37 C and 5% CO2 for 5hr, and then 23nL of compounds dissolved in DMSO and positive control were transferred using a Pintool station (Wako, San Diego, CA). The assay plates were incubated at 37C and 5% CO2 for 24hr. For cytotoxicity read, after 23hr incubation at 37C, 1uL CellTiter-Fluor reagent (Promega Corporation, Madison, WI) was added to each well of the assay plates using Flying Reagent Dispenser (FRD, Aurora Discovery, San Diego, CA). After 1hr incubation at 37C and 5% CO2, the fluorescence signal was quantified using a ViewLux plate reader (PerkinElmer, Shelton, CT).

Row | SMILES | Potency
1 | Cc1c(-c2cccnc2)c2ccccc2n1CCCCC(=O)O | inactive
2 | Nc1ccc(F)cc1F | inactive
3 | O=C(O)c1ccccc1[N+](=O)[O-] | inactive
4 | CCCCCCCCCCCC(=O)OCC | inactive
5 | CC(C)C/C=C(\C=O)c1ccccc1 | inactive
6 | CC1(COc2ccc(CC3SC(=O)NC3=O)cc2)CCCCC1 (stereo not given) | inactive
7 | COC(=O)Cc1cccc2ccccc12 | inactive
8 | CCCCCCCCNC | inactive
9 | O=C(C1CCCCC1)N1CC(=O)N2CCCc3ccccc3C2C1 (stereo not given) | inactive
10 | CC(C)NC(=O)c1ccccc1N | inactive
11 | OCC(O)c1ccccc1 (stereo not given) | inactive
12 | CCCCCCOC(=O)c1ccccc1 | inactive
13 | O=C(Nc1ccccc1)c1cc([N+](=O)[O-])ccc1Cl | inactive
14 | CC(C)(O)C(=O)O | inactive
15 | Nc1cccc2c(=O)[nH][nH]c(=O)c12 | inactive
16 | CC(=O)CC/C=C(\C)CC/C=C(\C)CC/C=C(\C)CCC=C(C)C | inactive
17 | OCCCO | inactive
18 | O=C(OCCOCCOCCOC(=O)c1ccccc1)c1ccccc1 | inactive
19 | Cc1cc(SC2=C(O)C[C@@](CCc3ccc(N)cc3)(C(C)C)OC2=O)c(C(C)(C)C)cc1CO | inactive
20 | C/C(=C(\CCO)SS/C(CCO)=C(\C)N(C=O)Cc1cnc(C)nc1N)N(C=O)Cc1cnc(C)nc1N | inactive

Row | SMILES | Potency
21 | CCc1cnc(C(=O)O)c(C(=O)O)c1 | inactive
22 | c1ccc(CN(Cc2ccccc2)Cc2ccccc2)cc1 | inactive
23 | COc1ccnc2c1CCCCC2S(=O)c1nc2ccccc2[nH]1 (stereo not given) | inactive
24 | N#C[C@@H]1CC(F)(F)CN1C(=O)CNC1CC2CCC(C1)N2c1ncccn1 (stereo not given in full) | inactive
25 | CC(COc1ccccc1)NC(C)C(O)c1ccc(O)cc1 (stereo not given) | inactive
26 | CCOC(C)OCC | inactive
27 | CCc1ccc2c(c1)C(=O)c1ccccc1C2=O | inactive
28 | O=S(=O)(O)c1cc(Cl)c(Cl)cc1Cl | inactive
29 | O=C(OC1C[C@H]2CC[C@@H](C1)[N+]21CCCC1)C(O)(c1ccccc1)c1ccccc1 (stereo not given in full) | inactive
30 | CCN(CCCCOC(=O)c1ccc(OC)c(OC)c1)C(C)Cc1ccc(OC)cc1 (stereo not given) | inactive
31 | O=C1C=CCCC1 | inactive
32 | CCCCOC(=O)CC#N | inactive
33 | CC(CC(C#N)(c1ccccc1)C(C)C)N(C)C (stereo not given) | inactive
34 | O=P(c1ccccc1)(c1ccccc1)c1ccccc1 | inactive
35 | Nc1nc(Cl)nc2c1ncn2[C@H]1C[C@H](O)[C@@H](CO)O1 | inactive
36 | Nc1ccc(C(=O)Oc2ccccc2)c(O)c1 | inactive
37 | OCCc1ccncc1 | inactive
38 | CC1(C)CC(=O)CC(C)(C)N1 | inactive
39 | CC1=C(C)C(=O)C(CCCCC#CCCCC#CCO)=C(C)C1=O | inactive
40 | CCCCCCCCCCCCCCCCC(=O)O | inactive
